HP1b chromo inh: inhibitors of HP1-beta chromodomain binding to methylated histone tails | 390,000 compounds, 0.56% hits | P83916 | AlphaScreen HP1-beta / biotin-H3K9me3 peptide binding | AID 540317 | Potency, µM (titrated, usually from 114 µM), without a hit: top-dose activity change, negative = inhibition, hits mostly inhibitors; also: nearly all actives have a fitted effect of over 70% in size
Target sequence (P83916 whole entry, looked up): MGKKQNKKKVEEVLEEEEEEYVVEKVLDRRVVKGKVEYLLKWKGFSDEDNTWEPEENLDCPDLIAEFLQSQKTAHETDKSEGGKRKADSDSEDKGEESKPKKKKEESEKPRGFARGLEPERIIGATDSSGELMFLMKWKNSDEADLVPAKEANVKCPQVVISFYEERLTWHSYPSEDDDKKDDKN
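Compound inhibition of the preformed complex between 50 nM HP1-beta and 50 nM biotinylated H3K9me3 peptide was read by AlphaScreen. Buffer was PBS pH 7.4 with 0.01% Tween-20. Incubations ran 30 min at room temperature, with 10 ug/mL donor/acceptor beads.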
G9a inh: blocks human histone lysine methyltransferase G9a; Q96KQ7; G9a H3K9 monomethylation, AlphaScreen, 2 h; Potency, µM (top dose mostly 102 µM), for the others: top-dose activity, negative = inhibition, most hits filed as inhibitors; 350,000 compounds, 8.8% hits; AID 504332; also: % is scaled to controls: 0 for no effect and ±100 for the full control effect; nearly all actives have a fitted effect of over 75% in size
Target sequence (Q96KQ7 913-1193 limits assumed): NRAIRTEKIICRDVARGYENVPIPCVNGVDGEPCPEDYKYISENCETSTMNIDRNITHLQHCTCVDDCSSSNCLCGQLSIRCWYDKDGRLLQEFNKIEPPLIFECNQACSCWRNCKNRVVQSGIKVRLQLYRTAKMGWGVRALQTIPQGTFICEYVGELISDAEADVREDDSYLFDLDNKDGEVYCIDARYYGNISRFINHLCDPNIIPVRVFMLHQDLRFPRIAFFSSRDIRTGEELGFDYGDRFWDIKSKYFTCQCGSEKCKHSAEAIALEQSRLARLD
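Using a bead-based AlphaScreen, monomethylated H3K9 product from 2 h room-temperature reactions (G9a 20 nM, peptide 500 nM, SAM 20 uM) was detected with 0.5 ug/mL rabbit anti-H3K9me1 antibody.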
Sfp inh: Sfp phosphopantetheinyl transferase inhibition. Q9F4F7. Biochemical Sfp PPTase activity, qHTS. Potency, µM, without a hit: largest response in the series, negative = inhibition, usual class: inhibitors. 310,000 compounds, 3.5% hits;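 also: the enzyme is Sfp with the accession as filed and its product quenches rhodamine fluorescence; 0% = enzyme reaction without inhibitor and -100% = no enzyme wells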
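After 15 min at room temperature with compound, 15 nM Sfp received 5 uM rhodamine-CoA plus 12.5 uM BHQ-2-ybbR (50 mM Hepes pH 7.6, 10 mM MgCl2). Rate came from the fluorescence difference over 30 min, ex 525/em 598 nm.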
JMJD2A Tudor inh: JMJD2A Tudor domain (human) inhibition; O75164; AlphaScreen JMJD2A-Tudor / H3K4me3 peptide binding; Potency, µM (highest dose often 114 µM), inactives show top-dose activity change, negative = inhibition, actives largely listed as inhibitors; 390,000 compounds, 4.4% hits; AID 504339; also: % is scaled to controls: 0 for no effect and ±100 for the full control effect; nearly all actives have a fitted effect of over 50% in size
BAZ2B block: BAZ2B (human) inhibition. AID 504333. Potency, µM (highest dose often 114 µM), for inactives: at the highest dose activity change, negative = inhibition, most hits filed as inhibitors. 360,000 compounds, 4.4% hits. Q9UIF8. AlphaScreen BAZ2B-H3K14Ac peptide displacement; also: % is scaled to controls: 0 for no effect and ±100 for the full control effect; nearly all actives have a fitted effect of over 60% in size
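AlphaScreen luminescence quantifies BAZ2B engagement of H3K14Ac peptide; the protein and biotinylated peptide are both at 50 nM final, buffer PBS pH 7.4 with 0.01% Tween-20, all steps at room temperature.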
* hit, by the source's call; ! = repeats disagree; [ ] = dose if it differs, or a comment. The list is not random: actives were taken first. Their share in the collection is about 12%. Calls follow the shape of the dose curve; as a rule, active = well fitted curve in the direction sought with a large enough effect; inconclusive = small, poorly fitted or top-dose-only effect, or another doubt; inactive = no such curve, though single readings can be large; an effect the other way counts as inactive or inconclusive. Potency is read from the fitted curve at half-maximal effect.

`Cc1ccc(-c2nc3cnccn3c2Nc2ccc3c(c2)OCO3)cc1` gave HP1b chromo inh inconclusive, G9a inh 40µM*, Sfp inh inconclusive, JMJD2A Tudor inh 50µM* and BAZ2B block 40µM*.
For Cc1ccccc1C(=O)Oc1cc(-c2ccc3c(c2)OCO3)cc(=O)c2c(C)oc(C)c12 the results were HP1b chromo inh 1%, G9a inh 14µM*, JMJD2A Tudor inh -34% and BAZ2B block inconclusive.
c1cncc(CNc2ncncc2-c2ccoc2)c1 was read as G9a inh -14%[0.501 µM] and Sfp inh 79µM*.
`CCc1c(C)sc2c1CCN(C(=O)Nc1cc(C)ccc1C)C2c1ccc(OC)cc1` (stereo unspecified) gave HP1b chromo inh 21%, G9a inh 1%[59 µM], JMJD2A Tudor inh -12% and BAZ2B block -22%.
CCOCCCNCc1ccc(OCCC(C)C)c(OC)c1 was read as HP1b chromo inh -33%, G9a inh inconclusive, Sfp inh inconclusive, JMJD2A Tudor inh inconclusive and BAZ2B block 56µM*.
Screening Cc1ccc(-c2nnc(-c3ccccc3Br)o2)cc1 returned HP1b chromo inh 100%, G9a inh 21%[0.501 µM], Sfp inh 9%, JMJD2A Tudor inh 111% and BAZ2B block 60%.
COC(=O)c1cc(N=Nc2sc(N)nc2C)cc(C(=O)OC)c1 was read as HP1b chromo inh 32%, G9a inh 6%[12.7 µM], Sfp inh -3%, JMJD2A Tudor inh -31% and BAZ2B block -33%.
Screening CC(C)CN(CCCNC(=O)c1cn(C)c2ccc(S(=O)(=O)N(C)C3CCCCC3)cc2c1=O)CC(C)C returned HP1b chromo inh 13%, G9a inh 2%[59 µM] and JMJD2A Tudor inh -14%.
COc1ccc(C2CC(=O)c3cc(-c4nc(-c5cccc([N+](=O)[O-])c5)cs4)c(=O)n(-c4ccc(C)c(C)c4)c3C2)cc1 (stereo unspecified) was read as HP1b chromo inh 37%, G9a inh 11µM*, JMJD2A Tudor inh -22% and BAZ2B block -39%.
Screening C=CCN(CC=C)Cc1c(O)ccc2c1oc(=O)c1ccccc12 returned HP1b chromo inh inconclusive and JMJD2A Tudor inh 8.9µM*.
O=C(c1coc(=O)c(Br)c1)N1CCC(C(O)(c2ccccc2)c2ccccc2)CC1 was read as HP1b chromo inh 11%, G9a inh -23%, Sfp inh -17%, JMJD2A Tudor inh -5% and BAZ2B block -10%.
Cn1cccc1C(=O)OCC(=O)Nc1ccc2c(c1)OCO2 was read as HP1b chromo inh 15%, G9a inh -37%, Sfp inh 22%, JMJD2A Tudor inh 7% and BAZ2B block -23%.
`C=C(C(=O)OC)C(NC(=O)OC)c1ccccc1` (stereo unspecified) gave Sfp inh -3%.
O=S(=O)(Nc1ccccc1)c1ccc(NS(=O)(=O)c2c(F)cccc2F)cc1 was read as HP1b chromo inh 21%, G9a inh 50µM*, Sfp inh 8%, JMJD2A Tudor inh -14% and BAZ2B block -4%.
Screening COc1ccc(C(=O)Nc2nnc(C)s2)cc1 returned HP1b chromo inh 32%, G9a inh -1%[59 µM], JMJD2A Tudor inh -9% and BAZ2B block 1%.
C[C@@H](CO)[C@H](/C=C/c1ccccc1)CCO[Si](c1ccccc1)(c1ccccc1)C(C)(C)C was read as HP1b chromo inh 51%, Sfp inh 33% and JMJD2A Tudor inh -8%.
`Cc1nc2nncn2c(Nc2ccc(F)cc2)c1C` gave HP1b chromo inh 15%, G9a inh 4%[59 µM], JMJD2A Tudor inh -19% and BAZ2B block -7%.
Screening COc1ccc(-c2nc3scc(CCNS(=O)(=O)c4ccc(Oc5ccccc5)cc4)n3n2)cc1OC returned HP1b chromo inh 14%, G9a inh 24%[59 µM], JMJD2A Tudor inh -21% and BAZ2B block -17%.
CCOC(=O)c1ccc(NS(=O)(=O)c2cc(Br)cc3c2N(C(C)=O)C(C)C3)cc1 (stereo unspecified) was read as HP1b chromo inh 21%, G9a inh 3%[59 µM], JMJD2A Tudor inh -16% and BAZ2B block -9%.
`Cc1cc2ccccn2c1C(=S)NC(=O)c1ccccc1` gave HP1b chromo inh inconclusive, G9a inh inconclusive, Sfp inh 1%, JMJD2A Tudor inh 50µM* and BAZ2B block 14µM*.
Screening O=c1c2c3c(sc2n2cnnc2n1-c1ccccc1)N(Cc1ccccc1)CCC3 returned HP1b chromo inh 5%, G9a inh 13µM*, Sfp inh inconclusive, JMJD2A Tudor inh inconclusive and BAZ2B block -33%.
Screening NC(=O)C(CC(=O)O)NC(=O)[C@@H]1CCCCNc2c(I)cc([N+](=O)[O-])cc2C(=O)N[C@@H](CO)C(=O)NCC(=O)N1 (stereo partly specified) returned G9a inh 28µM*, Sfp inh -6% and BAZ2B block inconclusive.
For CCCCOc1ccc(C2(C)NC(=O)NC2=O)cc1 (stereo unspecified) the results were HP1b chromo inh 17%, G9a inh 4%[59 µM], Sfp inh 18%, JMJD2A Tudor inh 16µM* and BAZ2B block -3%.
Screening CC(=C/c1ccco1)/C=N/NC(=O)Cc1cccn1C returned HP1b chromo inh -4%, G9a inh inconclusive, Sfp inh -29%, JMJD2A Tudor inh -15%[57.1 µM] and BAZ2B block 45µM*.
`Cc1cc2c(s1)c1cnn(Cc3cc(Cl)ccc3F)c(=O)c1n2C` gave JMJD2A Tudor inh -21%.
`O=C(NCc1ccccc1)/C(=C\c1ccccc1)NC(=O)c1ccco1` gave HP1b chromo inh 21%, G9a inh 27%, Sfp inh 8%, JMJD2A Tudor inh -20% and BAZ2B block -11%.
For COc1ccc(CCn2c(N)c(C(=O)NCc3ccco3)c3nc4ccccc4nc32)cc1 the results were HP1b chromo inh 86%, G9a inh 20%, Sfp inh inconclusive, JMJD2A Tudor inh 13% and BAZ2B block 6%.
Screening Cc1sc2nc(CSC(C)C(=O)Nc3cc(S(C)(=O)=O)ccc3Cl)[nH]c(=O)c2c1C (stereo unspecified) returned HP1b chromo inh 10%, G9a inh 50µM*, JMJD2A Tudor inh -9% and BAZ2B block -22%.
For Cc1oc(=O)c(NC(=O)c2ccccc2)cc1C(=O)c1ccccc1 the results were HP1b chromo inh 23%, Sfp inh 16µM*, JMJD2A Tudor inh -25% and BAZ2B block -6%.
